Where “and” joins values, the source holds several entries; their conditions need not be identical. Identical values can stand only once. Hit rate of the full screen: of about 300,000 compounds, about 5,400 (1.8%) were called active. About 28% were inconclusive and are not listed. Calls follow the shape of the full dose curve; tested in HEK293 cells. Only a selection was taken, and actives are over-represented in it overall. Some compounds were tested as several samples or in several runs, with calls that do not always agree.
Test: qHTS for inhibitors of binding or entry into cells for Marburg Virus
Conditions: Marburg virus pseudotyped entry inhibition, cell reporter; series mostly up to 37.8 µM; activity change, negative = inhibition: at the top concentration
% is scaled to controls: 0 for no effect and ±100 for the full control effect; potency is read from the fitted curve at half-maximal effect.

| Structure (SMILES) | activity change, negative = inhibition | Potency |
| --- | --- | --- |
| NNC(=O)c1ccc(Cl)cc1Cl | 5.31% (inactive) |  |
| O=C(Nc1c(Br)cc2c(c1Br)Cc1cc([N+](=O)[O-])ccc1-2)C(Cl)Cl | 12.8% (inactive) |  |
| Cc1cc(N2CCN(Cc3ccc4c(c3)OCO4)CC2)n2ncnc2n1 | 6.99% (inactive) |  |
| Cc1ccc(S(=O)(=O)N2CCN=C2SCc2c(F)cccc2Cl)cc1 | 18.5% (inactive) |  |
| NC(=O)C1CCN(C(=O)c2cn(-c3ccccc3)nc2-c2cccnc2)CC1 | 7.53% (inactive) |  |
| O=C(COc1ccccc1F)NNC(=O)c1ccc(N2CCCCC2)c([N+](=O)[O-])c1 | 4.78% (inactive) |  |
| CCOC(=O)N1CCN(C(=O)c2ccc(CN(c3ccc(C)c(C)c3)S(C)(=O)=O)cc2)CC1 | -7.05% (inactive) |  |
| C=CCn1c(COc2cccc3cccnc23)nnc1SCC(=O)OC | 0.388% (inactive) |  |
| COc1ccccc1NC(=O)CCC(=O)N1CC(C)Oc2ccc(C)cc21 (stereo not drawn) |  | inactive |
| COC1=NC2=NCCN2C(OC)=N1 | -7.96% [at 46.1 µM] (inactive) |  |
| CC1CN/C(=C\C(=O)c2ccc(Br)cc2)C(=O)N1 (stereo not drawn) |  | 2.24 µM (active) |
| COCCNCCOCCOc1cccc(OC)c1 | -0.109% (inactive) |  |
| CCCCCN(C(=O)CCC(=O)OCC(=O)NC1CCC(C)CC1)c1c(N)n(CCCC)c(=O)[nH]c1=O (stereo not drawn) | -5.54% (inactive) |  |
| Fc1ccc2[nH]c3c(N4CCSCC4)ncnc3c2c1 |  | 10 µM (active) |
| C/C(=N\NC(=O)Cc1ccc(Br)cc1)c1cccnc1 | 7.54% [at 46.1 µM] (inactive) |  |
| CC1CCN(C(=O)COC(=O)CCC(=O)c2cccs2)CC1 | 22% (inactive) |  |
| COCCn1nnnc1C(c1cc2ccc(OC)cc2[nH]c1=O)N1CCc2ccccc2C1 (stereo not drawn) | -18.3% (inactive) |  |
| CCc1ccccc1N(CC(=O)NCC1CCCO1)C(=O)CCC(=O)Nc1nccs1 (stereo not drawn) | 5.09% [at 46.1 µM] (inactive) |  |
| CC(=NNC(=O)c1ccc2nc[nH]c2c1)c1ccc(Br)cc1 | -4.25% [at 46.1 µM] (inactive) |  |
| O=C(COC(=O)COc1ccccc1F)Nc1cccc(S(=O)(=O)N2CCCCC2)c1 | -2.27% (inactive) |  |
| CCOc1ccc(C(C)=O)cc1COC(=O)CNC(=O)c1cccs1 | 19.3% (inactive) |  |
| CCOc1ccc(C2c3[nH]c4ccccc4c3CCN2Cc2cccn2-c2ncccn2)cc1 (stereo not drawn) |  | 3.16 µM (active) |
| Cn1c2ccccc2c2c(C(=O)N3CCN(c4ccc(F)cc4)CC3)cn(C3CCCC3)c(=O)c21 |  | inactive and 17.8 µM (active) |
| COc1ccc(/C=N/NC(=O)c2ccc3c(c2)OCCO3)c(OC)c1 | -0.257% (inactive) |  |
| COc1cccc(NC(=O)C[C@H]2SC(=Nc3ccccc3)NC2=O)c1 | -24.7% (inactive) |  |
| Oc1ccccc1N1CCN(C(=S)NCc2ccccc2)CC1 | 2.88% [at 46.1 µM] (inactive) |  |
| CCOc1ccc(C2C(C(=O)O)c3ccccc3C(=O)N2CCN2CCOCC2)cc1 (stereo not drawn) | 4.39% (inactive) |  |

| Structure (SMILES) | activity change, negative = inhibition | Potency |
| --- | --- | --- |
| COc1ccc(C(=O)NC2CC2)cc1OC1CCN(Cc2cnn(C)c2)CC1 | 21.7% (inactive) |  |
| Cc1noc(C)c1COC(=O)c1cc2ccccc2cc1O | 4.37% (inactive) |  |
| O=C(Cc1ccc(S(=O)(=O)N2CCOCC2)s1)NCCOc1ccccc1F | 15.4% [at 46.1 µM] (inactive) |  |
| Cc1ccc2[nH]c(=O)c(CC=C(Cl)Cl)c(C)c2c1 | 7.58% [at 46.1 µM] (inactive) |  |
| Cn1c(CNC(=O)C(C)(C)C)nc2ccccc21 | 10.6% (inactive) |  |
| Cc1cc(N/N=C\c2ccc(Br)cc2)nc(-n2nc(C)cc2C)n1 |  | 2.24 µM (active) |
| CCn1cc(CN2CCC(C(=O)Nc3cccc(-c4cccc(Cl)c4)c3)CC2)cn1 |  | 12.6 µM (active) |
| Cc1noc(C)c1CSCC(=O)N(CCC(C)C)c1c(N)n(Cc2ccccc2)c(=O)[nH]c1=O | -5.09% (inactive) |  |
| CCOc1cccc(-c2nnc(SCC(=O)NC3CC3)n2C)c1 | 4.57% [at 46.1 µM] (inactive) |  |
| Cc1oc2ccc(O)c(CN3CCOCC3)c2c1C(=O)Nc1cccc(Cl)c1C | -0.854% [at 46.1 µM] (inactive) |  |
| CCN(c1ccccc1)S(=O)(=O)c1cc(C(=O)NCc2ccccn2)ccc1C | 13.3% (inactive) |  |
| CCN(CC)c1ccc(/C=N/Nc2nc(C)cc(=O)[nH]2)cc1 | -19.9% (inactive) |  |
| COc1ccccc1C1C2=C(COC2=O)Nc2cc3c(cc21)OCO3 (stereo not drawn) | 5.47% (inactive) |  |
| COc1ccc(CNC(=O)COC(=O)C2=Cc3ccccc3OC2)cc1 | -0.272% [at 46.1 µM] (inactive) |  |
| CC(=O)c1c(O)c(C)c(O)c(Cc2c(O)c3c(c(C(=O)/C=C/c4ccccc4)c2O)OC(C)(C)C=C3)c1O |  | inactive and 3.16 µM (active) |
| Cc1cc(NC(=O)C(C)SCC(=O)Nc2ccccc2N2CCCCC2)no1 (stereo not drawn) | -30% (inactive) |  |
| O=C(Nc1ccc(Cl)c(Cl)c1)c1ccccc1NC(=O)C1CC=CCC1C(=O)O (stereo not drawn) | 18.7% [at 46.1 µM] (inactive) |  |
| CCN(CCCNC(=O)c1cc2c(=O)n(CC)c3ccccc3c2s1)Cc1ccccc1 |  | 4.47 µM (active) |
| Cc1c(C)c2c(c(C)c1O)CC[C@@](C)(CN1CCN(c3cc(N4CCCC4)nc(N4CCCC4)n3)CC1)O2 |  | 10 µM (active) |
| CCOC(=O)C1CCN(c2nc3ccccc3nc2[C@@H](C#N)C(=O)OC(C)C)CC1 | -13.5% [at 46.1 µM] (inactive) |  |
| CCOC(=O)C1CCCN(CCSc2ccc(C)cc2)C1 (stereo not drawn) | -4.16% (inactive) |  |
| O=c1c2ccccc2ncn1CCc1ccncc1 | 9.16% (inactive) |  |
| CCCCC(=O)NC(c1ccc(OC)c(OC)c1)c1ccc2cccnc2c1O (stereo not drawn) |  | 3.16 µM (active) |
| COc1ccc(Nc2cc(C)nc(-n3nc(C)cc3C)n2)cc1 |  | 1.3 µM (active) |
| COCCC(=O)N1CCC(Oc2ccc(C(=O)NCc3ccon3)cc2)CC1 | 24.6% (inactive) |  |
| C/C(=N\Nc1ccccc1)c1cccs1 | 7.15% [at 46.1 µM] (inactive) |  |

Source: PubChem BioAssay AID540276 (National Center for Advancing Translational Sciences (NCATS), 2011)
